Test results reported in PubChem BioAssay AID1159580 (chemical genetic matrix, 2015).
The whole screen tested about 5,500 compounds, of which about 2,000 (36%) were called active. Roughly 18% stayed inconclusive and do not appear here. Rule as the data show it: active = normalized growth mostly below about 0.91 (no sharp cut-off); inconclusive = no clear call, values can overlap the other calls; inactive = mostly above about 0.92. The list shows a part of the results.

Test: chemical genetic growth profiling, strain panel (AID 1159580);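 also: tested at 20 µM; growth read once vehicle control cultures reached saturation at 30 °C; 1 = growth at the plate median or of vehicle wells; lower values mean less growth of the strain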
Details: S. cerevisiae deletion strains, growth OD

Measured: normalized growth

O=C(O)COc1ccc(Cl)cc1Cl
inactive: locus YAL013W, strain DEP1, hits give low values 1.01 | locus YAL021C, strain ccr4, hits give low values 0.997 | locus YAL026C, strain drs2, hits give low values 1.01 | locus YAL030W, strain snc1, hits give low values 0.988 | locus YBL061C, strain skt5, hits give low values 0.997 | locus YBR009C, strain hhf1, hits give low values 0.992 | locus YBR021W, strain FUR4, hits give low values 1 | locus YBR023C, strain chs3, hits give low values 0.992 | locus YBR171W, strain sec66, hits give low values 1 | locus YBR229C, strain ROT2, hits give low values 0.999 | locus YBR231C, strain swc5, hits give low values 0.989 | locus YBR279W, strain paf1, hits give low values 0.992 | locus YCL011C, strain gbp2, hits give low values 1 | locus YCL016C, strain dcc1, hits give low values 0.994 | locus YCL029C, strain bik1, hits give low values 1.03 | locus YCL061C, strain MRC1, hits give low values 0.995 | locus YCL069W, strain vba3, hits give low values 1 | locus YCR088W, strain abp1, hits give low values 1 | locus YDL005C, strain med2, hits give low values 0.992 | locus YDL035C, strain GPR1, hits give low values 1.03 | locus YDL040C, strain nat1, hits give low values 0.996 | locus YDL074C, strain BRE1, hits give low values 1.05 | locus YDL101C, strain DUN1, hits give low values 0.999 | locus YDL134C, strain PPH21, hits give low values 1.02 | locus YDL185W, strain tfp1, hits give low values 1.02 | locus YDL192W, strain arf1, hits give low values 1.02 | locus YDR001C, strain nth1, hits give low values 1 | locus YDR069C, strain doa4, hits give low values 0.986 | locus YDR101C, strain arx1, hits give low values 1.02 | locus YDR137W, strain rgp1, hits give low values 1.01 | locus YDR150W, strain NUM1, hits give low values 1.01 | locus YDR159W, strain sac3, hits give low values 0.982 | locus YDR162C, strain NBP2, hits give low values 1.01 | locus YDR195W, strain ref2 0.968 | locus YDR297W, strain sur2, hits give low values 1.01 | locus YDR318W, strain mcm21, hits give low values 1.03 | locus YDR334W, strain swr1, hits give low values 1 | locus YDR335W, strain msn5, hits give low values 0.998 | locus YDR388W, hits give low values 1.02 | locus YDR392W, strain spt3, hits give low values 1 | locus YDR502C, strain sam2, hits give low values 1.02 | locus YEL003W, strain gim4, hits give low values 0.995 | locus YEL037C, strain rad23, hits give low values 1.01 | locus YEL061C, strain CIN8 (second series), hits give low values 0.989 | locus YEL061C, strain CIN8, hits give low values 1 | locus YER015W, strain faa2, hits give low values 0.997 | locus YER016W, strain bim1, hits give low values 1 | locus YER110C, hits give low values 1.02 | locus YER111C, strain swi4, hits give low values 0.977 | locus YER155C, strain BEM2 (second series), hits give low values 1.01 | locus YER155C, strain BEM2, hits give low values 1.01 | locus YER167W, strain BCK2, hits give low values 1.02 | locus YFR010W, strain ubp6, hits give low values 0.998 | locus YGL078C, strain dbp3, hits give low values 1.02 | locus YGL086W, strain mad1, hits give low values 1.01 | locus YGL167C, strain pmr1, hits give low values 1 | locus YGL173C, strain kem1, hits give low values 0.984 | locus YGL227W, strain vid30, hits give low values 0.987 | locus YGL240W, strain doc1, hits give low values 0.982 | locus YGL248W, strain PDE1, hits give low values 1.03 | locus YGL253W, strain hxk2, hits give low values 0.995 | locus YGR078C, strain PAC10, hits give low values 1.02 | locus YGR135W, strain pre9, hits give low values 1.02 | locus YGR229C, strain SMI1, hits give low values 1.04 | locus YGR252W, strain gcn5, hits give low values 1.03 | locus YHR013C, strain ard1, hits give low values 0.995 | locus YHR027C, strain rpn1, hits give low values 0.994 | locus YHR030C, strain SLT2, hits give low values 0.999 | locus YHR079C, strain IRE1 (second series), hits give low values 1.03 | locus YHR094C, strain hxt1, hits give low values 1.01 | locus YHR129C, strain ARP1, hits give low values 1 | locus YHR142W, strain chs7, hits give low values 1.01 | locus YHR200W, strain rpn10, hits give low values 1.01 | locus YIL066C, strain RNR3, hits give low values 1.02 | locus YIL073C, strain SPO22, hits give low values 1.1 | locus YIL125W, strain kgd1, hits give low values 1.03 | locus YIR030C, strain dcg1, hits give low values 1.02 | locus YJL092W, strain hpr5, hits give low values 0.987 | locus YJL095W, strain BCK1 (second series), hits give low values 0.987 | locus YJL095W, strain BCK1, hits give low values 1.02 | locus YJL115W, strain asf1, hits give low values 1 | locus YJL129C, strain trk1, hits give low values 1.02 | locus YJL134W, strain LCB3, hits give low values 1 | locus YJL154C, strain vps35, hits give low values 1 | locus YJL164C, strain tpk1, hits give low values 1 | locus YJL166W, strain qcr8, hits give low values 0.992 | locus YJL168C, strain set2, hits give low values 1.02 | locus YJL187C, strain SWE1 (second series), hits give low values 1.01 | locus YJL187C, strain SWE1, hits give low values 1
